Screening results (PubChem)
Only some compounds are listed: those with a hit (about 2% of all), similar ones and a draw of the others.
PREPL_inh – inhibits the human prolyl oligopeptidase-like enzyme. AID 2751. recombinant PREPL, fluorescence polarization activity-based probe. inhibition, % at 5.96 µM. Q4J6C6. 320,000 tested, 0.68% active;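 further: 0% = enzyme with DMSO and 100% = wells lacking enzyme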
PME-1_primary – blocks human protein phosphatase methylesterase 1; 320,000 tested, 0.53% active; inhibition, % at 5.9 µM; recombinant PME-1, FP-Rh probe fluorescence polarization; AID 2130;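 active means inhibition above the campaign mean of all compounds plus 3 SD, cut at about 26% in these data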;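 further: competitive labeling of PME-1 active site by serine hydrolase directed probe; 0% = PME-1 with DMSO and 100% = wells lacking PME-1 enzyme; inhibitors block probe labeling so polarization falls and inhibition rises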
LYPLA1_inh – counter-screen for PME1 inhibitors: inhibitors of human LYPLA1; recombinant LYPLA1, FP-Rh probe fluorescence polarization; inhibition, % at 5.9 µM; 320,000 tested, 0.16% active; AID 2174;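 active means inhibition above the mean of all tested compounds plus 3 SD, set per campaign, cut at about 14% in these data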;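 further: inhibitors block serine hydrolase probe labeling of LYPLA1 so polarization falls; 0% = enzyme with DMSO and 100% = wells lacking LYPLA1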
Target sequence (O75608 whole entry, looked up): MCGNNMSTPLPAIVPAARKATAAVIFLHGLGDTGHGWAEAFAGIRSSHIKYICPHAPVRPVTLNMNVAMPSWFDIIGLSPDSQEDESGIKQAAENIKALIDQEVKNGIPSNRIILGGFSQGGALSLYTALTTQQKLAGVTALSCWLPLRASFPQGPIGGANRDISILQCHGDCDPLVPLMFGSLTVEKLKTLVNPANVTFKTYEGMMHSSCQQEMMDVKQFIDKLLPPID
LYPLA2_inh – counter-screen for PME1 inhibitors: inhibitors of human LYPLA2; O95372; recombinant LYPLA2, FP-Rh probe fluorescence polarization; inhibition, % at 5.9 µM; 320,000 tested, 0.38% active;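 active means inhibition above the screen-wide mean plus 3 SD, limit set per campaign, cut at about 26% in these data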;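 further: 0% = LYPLA2 with DMSO and 100% = wells lacking LYPLA2 enzyme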
GSTO1_inh – blocks human GSTO1 in RBBP9 counter-screen; P78417; recombinant GSTO1, activity-based probe fluorescence polarization; inhibition, % at 5.96 µM; 300,000 tested, 1.1% active; AID 1974;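 active means inhibition above the campaign mean inhibition plus 3 SD, cut at about 35% in these data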;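 further: 0% = GSTO1-1 with DMSO and 100% = wells lacking GSTO1-1 enzyme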
Fam108B_counter – blocks mouse Fam108B hydrolase in RBBP9 counter-screen. 300,000 tested, 0.33% active. inhibition, % at 9.51 µM. recombinant Fam108B, FP-Rh probe fluorescence polarization. AID 1947;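 active means inhibition above the screen mean inhibition plus 3 SD, computed separately per campaign, cut at about 18% in these data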;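 further: inhibitors lower polarization as less probe binds the enzyme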
PREPL_inh_cf – human PREPL inhibition, confirmation; 2,000 tested, 67% active; shares compounds with PREPL_inh; inhibition, % at 5.96 µM; recombinant PREPL, fluorescence polarization activity probe;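 further: 0% = protein with DMSO and 100% = wells lacking protein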
Numbers without * were called inactive; / = no result given. Unless noted, no stated cut-off is given here; in the data, active means inhibition above about 43%; inactive means the rest.

SMILES PREPL_inh PME-1_primary LYPLA1_inh LYPLA2_inh GSTO1_inh Fam108B_counter PREPL_inh_cf
CCCCn1c(O)c(C(CC)=NCc2ccc3c(c2)OCO3)c(=O)[nH]c1=O 49* -4 -4 12 4 1 49*
COCCn1c(O)c(/C=N/NC(=O)CSC(=S)N2CCCC2)c(=O)[nH]c1=S 17 -3 1 -3 / / /
Cc1[nH]c2ccc(OCc3ccccc3)cc2c1CCN 50* -1 -3 -2 12 8 44*
C[C@H]1C(=O)O[C@@H]2CCN3CC=C(COC(=O)[C@](C)(O)[C@]1(C)O)[C@H]23 -2 5 2 4 0 -3 /
CC1(C)NC(=O)[C@H]2CCCN21 9 -1 0 -1 8 -1 /
CN1C[C@H](CNC(=O)OCc2ccccc2)C[C@@H]2c3cccc4c3c(cn4C)C[C@H]21 64* 2 0 3 3 2 61*
CCCCn1c(O)c(C(C)=NCCc2c[nH]c3ccccc23)c(=O)[nH]c1=O 44* 7 1 21 7 -2 36
COc1ccc2[nH]c3c(c2c1)CCN=C3C 82* 4 -6 -4 -3 2 41
C=CCn1c(O)c(C(C)=NCCc2c[nH]c3ccccc23)c(=O)[nH]c1=O 49* 0 -3 2 3 1 48*
OCCOCCO 3 4 1 2 -5 -1 /
COC(=O)[C@@H]1C[C@@]1(C)[C@@H](NP(=O)(c1ccccc1)c1ccccc1)c1ccccc1 48* 8 2 0 0 -2 56*
CCN(CC)c1ccc(C=C2C(=O)NC(=S)NC2=O)cc1 -8 0 7 -2 2 2 /
C[n+]1c(-c2ccccc2)cc(CCCCc2cc(-c3ccccc3)[n+](C)c(-c3ccccc3)c2)cc1-c1ccccc1 46* -3 -5 -2 3 -3 46*
CCN(CC)c1ccc(CN2CC=C(c3ccc(F)cc3)CC2)cc1 46* 4 -1 -3 -4 -2 37
COC(=O)C1=C(c2ccc(F)cc2F)C[C@@H]2CC[C@H]1N2C(=O)NCCOc1ccc(OC)cc1 3 -3 -1 -2 / / /
C=CCn1c(O)c(C(CC)=NCc2ccc3c(c2)OCO3)c(=O)[nH]c1=O 55* 2 0 3 3 2 53*
